# About 83,000 compounds went through this panel and 20% of them were active in at least one assay; those are over-represented in the sample as a whole.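 For each line, cells grew in 96-well plates with the test compound present at a single concentration for 48 hours.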 The source made the active and inactive calls. The calls were made as follows: active = growth percent below 10; inactive = the rest.
# Assays:
# Assay in all cases: NCI-60 one-dose screen, 48 h (100 = growth as untreated, 0 = no growth, -100 = all killed)
# Conditions in all cases: 10 µM unless noted
# DU-145 prostate = tested on: DU-145 prostate
# K-562 leukemia = tested on: K-562 leukemia
# MDA-MB-231 breast = tested on: MDA-MB-231 breast
# RXF 393 renal = tested on: RXF 393 renal
# SF-268 CNS = tested on: SF-268 CNS
# SF-295 CNS = tested on: SF-295 CNS
# SF-539 CNS = tested on: SF-539 CNS
# UACC-257 melanoma = tested on: UACC-257 melanoma
# M14 melanoma = tested on: M14 melanoma
# MALME-3M melanoma = tested on: MALME-3M melanoma
Structure (SMILES),growth (DU-145 prostate),growth (K-562 leukemia),growth (MDA-MB-231 breast),growth (RXF 393 renal),growth (SF-268 CNS),growth (SF-295 CNS),growth (SF-539 CNS),growth (UACC-257 melanoma),growth (M14 melanoma),growth (MALME-3M melanoma)
C[C@@H](c1ccc2c(c1)[nH]c1ccc(Cl)cc12)c1nc2ccccc2[nH]1,103% (inactive),82% (inactive),88.1% (inactive),105% (inactive),87.3% (inactive),93.5% (inactive),98.7% (inactive),106% (inactive),111% (inactive),
NCCCOc1cc2ccccc2cc1C(=O)Nc1ccc(Cl)cc1OC(=O)c1cc2ccccc2cc1OCCCN,-97% (active),-37.5% (active),,-86.4% (active),-80.5% (active),-76.2% (active),-89.6% (active),,-86.7% (active),-70.7% (active)
COc1ccc(/C=C(/C(=O)N2CCCCC2)c2cc(OC)c(OC)c(OC)c2)cc1,9.17% (active),11% (inactive),41.5% (inactive),-1.64% (active),50.1% (inactive),14.1% (inactive),-10.5% (active),75% (inactive),-6.93% (active),
COc1cc(CNC(=O)CCCC/C=C/C(C)C)ccc1OCc1nnc(Nc2ccccc2F)o1,88.7% (inactive),60.4% (inactive),63.9% (inactive),68.8% (inactive),45.5% (inactive),48% (inactive),48.2% (inactive),98.2% (inactive),99.7% (inactive),
C[C@@H](c1ccc2c(c1)[nH]c1ccc(Cl)cc12)c1nc2ccc(Cl)cc2[nH]1,90.7% (inactive),52.6% (inactive),60.1% (inactive),101% (inactive),80.9% (inactive),99.4% (inactive),85.7% (inactive),98% (inactive),100% (inactive),
COc1ccc(CN2C(=O)/C(=C\C(=O)c3ccc(OCCN4CCCC4)cc3)c3ccccc32)cc1,71.9% (inactive),-25.9% (active),93% (inactive),65.2% (inactive),84.3% (inactive),93.9% (inactive),86.6% (inactive),105% (inactive),79.6% (inactive),
Cc1[nH]n(C(=S)Nc2nc3cc(Cl)c(F)cc3s2)c(=O)c1N=Nc1ccc(F)c(Cl)c1,154% (inactive),89.5% (inactive),93.5% (inactive),,90% (inactive),,108% (inactive),-34.2% (active),114% (inactive),139% (inactive)
O=c1oc2ccc3ccccc3c2cc1-c1ccnc2[nH]c(=S)[nH]c(=O)c12,106% (inactive),93.4% (inactive),87.4% (inactive),118% (inactive),98.7% (inactive),101% (inactive),103% (inactive),98.9% (inactive),105% (inactive),
CCCCCN1CCN(C(CC(=O)c2ccccc2)C(=O)c2ccccc2)CC1 (stereo not drawn),69.1% (inactive),11.2% (inactive),,111% (inactive),91.5% (inactive),105% (inactive),110% (inactive),107% (inactive),97.6% (inactive),50.4% (inactive)
CCOC(=O)C1=NN(c2ccccc2)C2=NC(=O)/C(=C\c3cn(-c4ccccc4)nc3-c3cc4ccccc4o3)C(=O)N12,109% (inactive),74.9% (inactive),78.7% (inactive),124% (inactive),105% (inactive),108% (inactive),114% (inactive),102% (inactive),101% (inactive),
CCCC(=O)NNc1[nH]c(-c2cc(OC)c(OC)c(OC)c2)cc1C(=O)OCC,94.5% (inactive),37.9% (inactive),107% (inactive),105% (inactive),120% (inactive),95.3% (inactive),91.6% (inactive),106% (inactive),,
COc1ccc(OC)c(Cn2cc3c(c2-c2ccccc2)CCc2cnoc2-3)c1,94.7% (inactive),16.6% (inactive),64.7% (inactive),80% (inactive),71.8% (inactive),22.8% (inactive),54.9% (inactive),79.5% (inactive),50.7% (inactive),
COc1ccc2oc(=O)cc(CN3C(=O)S/C(=C\c4ccc(Cl)cc4)C3=O)c2c1,96.5% (inactive),64.1% (inactive),108% (inactive),116% (inactive),92.2% (inactive),92% (inactive),99.6% (inactive),103% (inactive),96.2% (inactive),
CCOC(=O)NNc1[nH]c(-c2ccc(OC)cc2)cc1C#N,108% (inactive),68.9% (inactive),89.8% (inactive),96% (inactive),103% (inactive),111% (inactive),94.3% (inactive),92.5% (inactive),,
COc1ccc2sc(-n3nc4nc5n(c(=O)c4c3N)-c3ccccc3Sc3ccccc3-5)nc2c1,99.7% (inactive),47.9% (inactive),47.5% (inactive),93.8% (inactive),86.8% (inactive),65.8% (inactive),104% (inactive),89.6% (inactive),77.1% (inactive),
O=C(/C=C1\C(=O)N(Cc2ccc([N+](=O)[O-])cc2)c2ccccc21)c1ccc(OCCN2CCCCC2)cc1,-35.3% (active),-35.2% (active),-60.8% (active),-90.7% (active),-35.4% (active),49.7% (inactive),-84.6% (active),-4.94% (active),-59.4% (active),
COc1cccc(Cn2cc3c(c2)-c2oncc2CC3)c1,11.3% (inactive),13.6% (inactive),5.68% (active),8.73% (active),37.6% (inactive),-29.1% (active),-7.13% (active),73.1% (inactive),12.5% (inactive),
COc1cc(Cn2ccc3c2-c2oncc2CC3)cc(OC)c1,43.7% (inactive),24.9% (inactive),44.1% (inactive),54.6% (inactive),50% (inactive),24.2% (inactive),19.6% (inactive),53.4% (inactive),12.7% (inactive),
COc1ccc2c(c1)/C(=C/c1c(-c3cc(OC)c(OC)c(OC)c3)nc3sccn13)C(=O)N2,88% (inactive),87.3% (inactive),66.1% (inactive),82.4% (inactive),107% (inactive),93.2% (inactive),91.9% (inactive),101% (inactive),,

Structure (SMILES),growth (DU-145 prostate),growth (K-562 leukemia),growth (MDA-MB-231 breast),growth (RXF 393 renal),growth (SF-268 CNS),growth (SF-295 CNS),growth (SF-539 CNS),growth (UACC-257 melanoma),growth (M14 melanoma),growth (MALME-3M melanoma)
c1ccc(-c2cn3ccnc3c(-c3ccc4ncn(C5CCCCC5)c4c3)n2)cc1,70.7% (inactive),29.4% (inactive),58.5% (inactive),55% (inactive),78.2% (inactive),60.2% (inactive),72.2% (inactive),94.8% (inactive),61.8% (inactive),
Oc1ccc2ccccc2c1/C=N\Nc1ccccn1,4.84% (active),16.1% (inactive),25.1% (inactive),18.3% (inactive),16.8% (inactive),-42.7% (active),-4.88% (active),12.9% (inactive),,
COc1ccc(CN2C(=O)/C(=C\C(=O)c3ccc(OCCN4CCCCC4)cc3)c3ccccc32)cc1,66% (inactive),2.32% (active),84.8% (inactive),61.7% (inactive),82.7% (inactive),91.5% (inactive),86.4% (inactive),99% (inactive),72.1% (inactive),
COc1ccc(C2=C/C(=C\c3ccc(Cl)cc3)C(=O)NN2C(=S)NN)cc1,108% (inactive),93.9% (inactive),96.1% (inactive),105% (inactive),95.8% (inactive),96.3% (inactive),111% (inactive),104% (inactive),99.5% (inactive),
CC(C)OC(=O)Nn1cnc2ccccc21,103% (inactive),96.7% (inactive),117% (inactive),108% (inactive),120% (inactive),103% (inactive),95.2% (inactive),109% (inactive),,
CC1(C)NC(=S)NC1=O,116% (inactive),89% (inactive),,105% (inactive),111% (inactive),95.7% (inactive),111% (inactive),106% (inactive),98.5% (inactive),106% (inactive)
O=[N+]([O-])c1ccc(-c2ncc(-c3ccc(O)cc3O)[nH]2)cc1,143% (inactive),95.6% (inactive),104% (inactive),,101% (inactive),,118% (inactive),-43.6% (active),135% (inactive),218% (inactive)
N#Cc1ccc(NC2c3ccccc3CC2O)cc1 (stereo not drawn),110% (inactive),90.4% (inactive),114% (inactive),89.6% (inactive),115% (inactive),114% (inactive),102% (inactive),125% (inactive),,
N=c1c2c(=O)n3c(nc2nc2sc4ccc(Cl)cc4n12)-c1ccccc1Sc1ccccc1-3,38.4% (inactive),19.8% (inactive),7.92% (active),38.2% (inactive),42.2% (inactive),5.48% (active),27.2% (inactive),29.9% (inactive),21.6% (inactive),
CC(=O)c1nn(-c2ccc(C)cc2)cc1C(=O)c1cc2c(ccc3ccccc32)oc1=O,110% (inactive),81.2% (inactive),73% (inactive),126% (inactive),99.5% (inactive),92.1% (inactive),94.1% (inactive),104% (inactive),91.3% (inactive),
CCCCn1c(Cc2ccc(OC)cc2)nc2cc(OC)c(OC)cc2c1=O,103% (inactive),48.6% (inactive),73.9% (inactive),,86.1% (inactive),,103% (inactive),-56.6% (active),119% (inactive),112% (inactive)
CCCCN(CCC)CCCCCCCCCCN1CCCc2ccccc21,77.1% (inactive),17.5% (inactive),,109% (inactive),75.7% (inactive),83.6% (inactive),101% (inactive),106% (inactive),88.6% (inactive),74.3% (inactive)
COc1ccc(C2=NN(C(=O)c3cc(-c4ccc(C)cc4)nc4ccccc34)C(c3cc(-c4ccccc4)nn3-c3ccccc3)C2)cc1 (stereo not drawn),91.2% (inactive),84.1% (inactive),99.1% (inactive),95.2% (inactive),77.1% (inactive),86.7% (inactive),105% (inactive),96.8% (inactive),83.4% (inactive),
CCCCCCCCCCCCCCCCCC1=NCCN1CS(=O)(=O)O,33.7% (inactive),-10.9% (active),-15.8% (active),69.9% (inactive),-24.5% (active),74.6% (inactive),61.2% (inactive),91.8% (inactive),34.6% (inactive),
COc1ccc(Cn2cc3c(c2-c2ccccc2)CCc2cnoc2-3)cc1N,13.7% (inactive),14.8% (inactive),15.2% (inactive),15.2% (inactive),28.7% (inactive),-19.7% (active),-13.1% (active),63.2% (inactive),18.2% (inactive),
COc1ccc(Cn2cc3c(c2-c2ccc(O)cc2)CCc2cnoc2-3)cc1,20.2% (inactive),12% (inactive),18% (inactive),6.55% (active),45.5% (inactive),-24.6% (active),-16.2% (active),70.8% (inactive),9.96% (active),
COc1ccc(/C=C(/C(=O)N2CCN(c3ccc(C)cc3)CC2)c2cc(OC)c(OC)c(OC)c2)cc1N,5.56% (active),11.2% (inactive),33.6% (inactive),55.2% (inactive),25.6% (inactive),15.4% (inactive),-4.4% (active),73.8% (inactive),3.96% (active),
COc1ccc(OC)c(Cn2cc3c(c2)-c2oncc2CC3)c1,52% (inactive),14.7% (inactive),42% (inactive),36.7% (inactive),57.5% (inactive),-8.86% (active),-7.35% (active),60.5% (inactive),4.07% (active),
